Compounds with a hit are over-represented: about 2.5% of the library has one in this group of screens.
MEKK2wt PB1 HTS: raises or lowers MEK5 binding to wildtype human MEKK2 PB1 domain | Q9Y2U5 | bead flow cytometry, Alexa488-MEK5 binding to MEKK2 WT; actives lie on both sides | binding response (% of control), % at 10 µM | 290,000 tested, 1.1% active | AID 1531; in the data active = binding response below about 67% or above about 130%; inconclusive = no clear call, values can overlap the other calls; inactive = in between
Rce1 inhib: yeast Ras-converting enzyme inhibition. Q03530. yeast membranes, quenched prenylated peptide cleavage fluorescence. calls only. 290,000 tested, 0.27% active. AID 2563;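 active = fall in fluorescence gain of 50% or more versus controls, with final raw signal at or below 3038400; inconclusive = same 50% fall but final raw signal above 3038400; inactive = fall in fluorescence gain under 50%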;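 note: plate controls were neutral control wells for no effect and wells lacking membranes for full effect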
UBC13 polyUb: blocks human UBC13 polyubiquitin chain formation | P61088 | inhibition, % at 20 µM | AID 485273 | TR-FRET | 330,000 tested, 0.47% active; in the data active = inhibition above about 45%, passing the limit was not always enough; inconclusive = no clear call, values can overlap the other calls
MEKK2mut PB1 HTS: signal of MEK5 binding to mutant human MEKK2 PB1 domain; bead flow cytometry, Alexa488-MEK5 binding to MEKK2 mutant; percent response, % at 10 µM; 290,000 tested, 0.35% active; AID 1530; in the data active = percent response above about 24%, passing the limit was not always enough
MEKK3 PB1 HTS: modulators (inhibitors or enhancers) of MEK5 binding to human MEKK3 PB1 domain; AID 1529; Q99759; 290,000 tested, 1.4% active; bead-based flow cytometry, Alexa488-MEK5 binding to MEKK3; actives lie on both sides; 0 = blocked by unlabeled MEK5, 100 = vehicle; binding response (% of control), % at 10 µM;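 active = binding response more than 3 SD above or below the average of its plate-row segment, actives on both sides; inconclusive = wells at one plate position flagged as instrument error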;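 note: Alexa488 bead fluorescence after subtracting the streptavidin-only scavenger bead signal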
Target sequence (Q99759 whole entry, looked up, the tested form may be a part): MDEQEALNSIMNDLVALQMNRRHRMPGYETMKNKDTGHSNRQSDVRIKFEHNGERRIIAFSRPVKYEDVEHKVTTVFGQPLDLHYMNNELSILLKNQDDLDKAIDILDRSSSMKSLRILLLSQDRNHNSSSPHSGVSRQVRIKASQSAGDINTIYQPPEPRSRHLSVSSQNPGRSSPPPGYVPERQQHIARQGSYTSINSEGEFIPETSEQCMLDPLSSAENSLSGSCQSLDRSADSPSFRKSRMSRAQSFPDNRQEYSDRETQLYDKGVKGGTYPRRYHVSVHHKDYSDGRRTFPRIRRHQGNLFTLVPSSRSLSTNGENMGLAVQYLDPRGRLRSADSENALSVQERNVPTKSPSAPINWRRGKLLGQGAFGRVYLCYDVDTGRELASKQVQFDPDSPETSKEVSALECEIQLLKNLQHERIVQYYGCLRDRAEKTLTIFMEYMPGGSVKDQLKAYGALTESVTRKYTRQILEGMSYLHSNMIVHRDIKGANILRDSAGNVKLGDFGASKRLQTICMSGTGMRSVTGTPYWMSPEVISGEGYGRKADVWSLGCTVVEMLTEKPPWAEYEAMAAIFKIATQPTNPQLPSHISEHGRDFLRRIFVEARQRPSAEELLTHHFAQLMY
Casp3 counter: counter-screen for UBC13 inhibitors: human caspase-3 inhibition. Recombinant caspase-3, Caspase-Glo 3/7 luminescence, 60 min. inhibition, % at 20 µM. shares compounds with UBC13 polyUb. 1,400 tested, 4% active. AID 488856;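 active = mean inhibition across replicates above about 26%, limit read from the data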;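 note: plate controls were DMSO with caspase-3 for no effect and DMSO wells lacking enzyme for full effect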
UBC13 conf: human UBC13 polyubiquitin inhibition, confirmed; shares compounds with UBC13 polyUb; UBC13 polyubiquitination, TR-FRET, biochemical; inhibition, % at 10 µM; 1,400 tested, 68% active; AID 488859; in the data active = inhibition above about 45%; inconclusive = no clear call, values can overlap the other calls
* = called active by the depositor; i = inactive; ? = inconclusive; . = no result given.

SMILES | MEKK2wt PB1 HTS | Rce1 inhib | UBC13 polyUb | MEKK2mut PB1 HTS | MEKK3 PB1 HTS | Casp3 counter | UBC13 conf
COc1cc2[nH]c(C(=O)N3CCN(c4ccccc4F)CC3)cc2c(OC)c1OC | 99.0 | i | -4.0 | 3.0 | 102.0 | . | .
CC(Oc1cccc(Br)c1)C(=O)NNC(=O)c1ccccn1 (stereo unspecified) | . | . | 47.0* | . | . | -4.7 | 90.7*
CC[C@H](C)Cc1cn([C@@H](CCCN=C(NC(=O)OC(C)(C)C)NC(=O)OC(C)(C)C)C(=O)NCCCCCCCCCCC(=O)N2CCN(C(=O)OC(C)(C)C)CC2)nn1 | . | i | 53.9* | . | . | -2.7 | 26.8
CC1=CC(C)(C)n2c(O)c(N=NC(N)=S)c3cccc1c32 | 108.0 | i | 75.9* | 0.0 | 146.0* | -0.7 | 93.6*
C#CCOCCOCCOCCNc1nc(N2CCN(C(=O)C([C@@H](C)CC)n3cc(C(N)CC(C)C)nn3)CC2)nc(N2CCN(C(=O)[C@H](CCC(=O)O)n3cc(C(N)Cc4ccc(O)cc4)nn3)CC2)n1 (stereo partly specified) | 113.0 | i | 13.9 | 9.0 | 105.0 | . | .
CCC[C@@H](CN1CCC[C@H]1CN1C(N)=NC[C@@H]1Cc1ccccc1)N1C[C@@H](Cc2ccccc2)N(CCc2ccc(Cl)c(Cl)c2)C1=N | . | . | 75.0* | . | . | 1.1 | 77.3*
CCOc1ccc(S(=O)(=O)NN2Cc3ccccc3C2=N)cc1 | 66.0 | i | 6.4 | -15.0 | 67.0 | . | .
CC(=O)Nc1ccc(CN2CCN(CCc3ccccc3)C(CCO)C2)cc1 (stereo unspecified) | 108.0 | i | 12.7 | 0.0 | 97.0 | . | .
Cc1cccn2c(=O)c(C=O)c(N3CCCCCC3)nc12 | 99.0 | i | 55.3* | 4.0 | 102.0 | 2.7 | 64.0*
C#CCOCCOCCOCCNc1nc(N2CCN(C(=O)CCCCCCCCCCNC(=O)[C@H](CCCCN)n3cc(C[C@@H](C)CC)nn3)CC2)nc(N2CCN(C(=O)CCCCCCCCCCNC(=O)[C@H](CCCN=C(N)N)n3cc(C[C@@H](C)CC)nn3)CC2)n1 | . | . | 125.0* | . | . | -0.7 | 124.6*
COC(=O)C1=C(C)N(Cc2ccccc2)C(=NCc2cc(OC)c(OC)c(OC)c2)N[C@H]1CCc1ccccc1 | . | . | 46.7* | . | . | 4.1 | 39.4
CO/N=C/NC(=O)c1c(OC)ccnc1Oc1ccccc1 | 101.0 | i | 7.9 | 3.0 | 100.0 | . | .
COC(=O)C1=C(C)N(Cc2ccccc2)C(=NCc2cc(OC)c(OC)c(OC)c2)N[C@H]1c1ccc(Br)cc1 | . | . | 55.3* | . | . | -0.6 | 48.4*
O=C(Nc1ccc(Cl)cc1)c1ccc(S(=O)(=O)N2CCOCC2)cc1 | 100.0 | i | -3.0 | -3.0 | 103.0 | . | .
CCOc1cccc2sc(N(CCN(C)C)C(=O)c3ccc4c(c3)OCCO4)nc12 | 117.0 | i | -0.3 | 10.0 | 105.0 | . | .
COc1ccc(-c2cc(C3CCN(c4cc(Cl)nc(N)n4)CC3)[nH]n2)cc1 | 88.0 | i | 45.8* | -6.0 | 91.0 | -0.5 | 45.9*
CCc1ccc(C(=O)CN2C(=O)NC(C)(CCc3ccccc3)C2=O)cc1 (stereo unspecified) | 95.0 | i | 4.7 | 0.0 | 104.0 | . | .
CC1=CC(C)(C)N2C(=O)C3(NCCc4c3[nH]c3ccccc43)c3cccc1c32 (stereo unspecified) | 88.0 | i | -14.2 | -6.0 | 97.0 | . | .
COc1ccc(CCNC(=O)CN(c2cccc([N+](=O)[O-])c2)S(C)(=O)=O)cc1OC | 97.0 | i | 6.1 | -2.0 | 102.0 | . | .
C#CCOCCOCCOCCNc1nc(N2CCN(C(=O)CCCCCCCCCCNC(=O)[C@@H](CCSC)n3cc(CCO)nn3)CC2)nc(N2CCN(C(=O)CCCCCCCCCCNC(=O)[C@H](CCCN=C(N)N)n3cc(C[C@@H](C)CC)nn3)CC2)n1 | . | . | 127.7* | . | . | -4.7 | 123.0*
CN=Cc1nc(-c2ccccc2)oc1O | 104.0 | i | -16.2 | 3.0 | 111.0 | . | .
CC(=O)c1ccc(OCCCC(=O)NNC(=O)c2ccccn2)cc1 | . | . | 76.1* | . | . | -2.7 | 65.8*
Cc1ccsc1CNc1ncnc2ccc(-c3c(C)noc3C)cc12 | . | . | 46.3* | . | . | 1.0 | 43.5
c1coc(CNC2CCCCCCC2)c1 | 106.0 | i | 4.9 | 1.0 | 98.0 | . | .
COC(=O)C1=C(C)N(Cc2ccccc2)C(=NCc2cccc(Cl)c2)N[C@H]1c1ccccc1 | . | . | 70.5* | . | . | -1.0 | 67.3*
SMILES | MEKK2wt PB1 HTS | Rce1 inhib | UBC13 polyUb | MEKK2mut PB1 HTS | MEKK3 PB1 HTS | Casp3 counter | UBC13 conf
COc1ccc(/C=C/c2c(-c3ccc(OC)cc3)oc3ccc(-c4ccc(OC)cc4)cc23)cc1 | 98.0 | i | 9.7 | -3.0 | 102.0 | . | .
Cc1ccc(/C=N/NC(=O)Cn2nnc(N)n2)cc1 | 94.0 | i | 1.8 | -10.0 | 92.0 | . | .
O=C1c2cccc3cccc(c23)N1Cc1ccc(F)cc1 | 114.0 | i | 83.0* | 0.0 | 109.0 | 3.4 | 95.9*
COc1cccc(OC)c1C(=O)N1CCOCC1 | 106.0 | i | 2.0 | 6.0 | 104.0 | . | .
COc1ccc2nc(SC(C)C(=O)NC3CCCC3)[nH]c2c1 (stereo unspecified) | . | . | 4.5 | . | . | . | .
COc1ccccc1NC(=S)N1C2CCC1CC(NC(=O)NC13CC4CC(CC(C4)C1)C3)C2 (stereo unspecified) | 93.0 | i | -4.7 | -5.0 | 94.0 | . | .
CCOc1ccc(NS(=O)(=O)c2ccc(C(=O)NC3CCC(O)CC3)cc2)cc1 (stereo unspecified) | . | i | -3.2 | . | . | . | .
COc1cccc2oc3ccc(C#CC4(N)CCCCC4)cc3c(=O)c12 | 124.0 | i | 52.7* | 4.0 | 105.0 | 79.5* | 40.5
COCc1cc(=O)[nH]c(Nc2nc3ccc(C)cc3o2)n1 | 101.0 | i | 74.2* | 1.0 | 104.0 | 26.9* | 89.2*
O=C(COC(=O)c1ccccc1C(=O)c1ccc(Cl)cc1)NCc1ccccc1 | 124.0 | i | 3.4 | 21.0 | 103.0 | . | .
Cc1nc(N)sc1C(=O)NN | 94.0 | i | 49.4* | -10.0 | 100.0 | 7.9 | 34.8
O=C1c2cccc3cccc(c23)C(=O)N1Cc1cccnc1 | 93.0 | i | 65.1* | -9.0 | 91.0 | -0.1 | 82.9*
CCCCN1C(=N)N([C@@H](CCC)CN2CCC[C@H]2CN2C(N)=NC[C@@H]2Cc2ccccc2)C[C@H]1Cc1ccccc1 | . | . | 54.5* | . | . | -3.7 | 35.6
CCC(C)(C)C(=O)O[C@H]1C[C@@H](C)C=C2C=C[C@H](C)[C@H](CC[C@@H]3C[C@@H](O)CC(=O)O3)[C@H]21 | 100.0 | i | ? | 4.0 | 100.0 | . | .
CCCc1cc(=O)n2[nH]c(C)c(-c3ccc(OC)cc3)c2n1 | 102.0 | i | -9.5 | 3.0 | 92.0 | . | .
Cc1nc(N)c2c(Cc3cccc4ccccc34)nn(C(C)(C)C)c2n1 | 107.0 | i | 74.1* | 3.0 | 108.0 | -4.1 | 42.8
COc1ccccc1C1CC(c2ccc(F)cc2)Nc2ncnn21 (stereo unspecified) | 99.0 | i | -6.1 | -3.0 | 100.0 | . | .
CC1(C)Cc2c(sc(NC(=O)C(=O)NCC3CCCO3)c2C(N)=O)CO1 (stereo unspecified) | 106.0 | i | 81.4* | 5.0 | 103.0 | -1.0 | 106.3*
CCCC/C(O)=C1\C(=O)CCCC1=NCCc1c(C)[nH]c2ccc(OC)cc12 | 100.0 | i | 2.2 | 4.0 | 105.0 | . | .
COc1ccc(OCCCC(=O)Nc2ccc(S(=O)(=O)N3CCOCC3)cc2)cc1 | . | . | 57.6* | . | . | -2.3 | 55.4*
CNC(=O)c1ccsc1NC(=O)C1CCCN1S(=O)(=O)c1cccs1 (stereo unspecified) | . | i | 45.8* | . | . | 8.1 | 79.4*
CCC[C@@H](CN1CCC[C@H]1CN1C(N)=NC[C@H]1CC(C)C)N1C[C@@H](Cc2ccccc2)N(CCc2ccc(Cl)c(Cl)c2)C1=N | . | . | 82.4* | . | . | 0.5 | 89.0*
O=C1c2cccc3cccc(c23)C(=O)N1Cc1ccccc1 | 98.0 | i | 25.2 | -9.0 | 96.0 | . | .
CCOC(=O)CC1(NC(=O)C2CCC(=O)N(Cc3ccccc3OC)C2)CCCCC1 (stereo unspecified) | 96.0 | i | -0.1 | 1.0 | 100.0 | . | .

From PubChem BioAssay
